# Data: PubChem BioAssay AID686978 (National Center for Advancing Translational Sciences (NCATS), 2013)
# Among all 420,000 compounds or so, about 64,000 (15%) were called active. Not shown: some 27% with an inconclusive outcome. These entries were drawn from the full list. Unmarked numbers belong to inactive results. The call rests on the fitted dose curve; in most records, active means well fitted inhibition curve with a large enough effect; inconclusive means small, poorly fitted or top-dose-only effect; inactive means flat fitted curve, though single readings scatter.
# Assay: qHTS for Inhibitors of human tyrosyl-DNA phosphodiesterase 1 (TDP1): qHTS in cells in absence of CPT; further: nearly all actives have a fitted effect of over 55% in size
# Details: DT40 Tdp1-/- hTDP1 cells, no CPT, ATP luminescence, 48 h; activity change, negative = growth inhibition: at 46.2 µM (top of the series)
# In short: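 Chicken DT40 Tdp1-/- cells stably complemented with human TDP1 were seeded at 400 cells/well with DMSO in place of 20 nM camptothecin. After compound pinning, cells grew at least 48 hr at 37 °C; viability read by CellTiter-Glo luminescence.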
# On the % scale 0 is the no-effect control and ±100 the full control effect; potency means the concentration at half of the fitted maximal effect.
SMILES,Potency,"activity change, negative = growth inhibition [%]"
COc1cccc(CNC(=O)C2CCN(S(=O)(=O)c3ccc4c(ccn4C)c3)CC2)c1,–,1.01
O=C(CNC(=O)c1cccs1)N/N=C/c1cccc(Br)c1,–,-4.86
Cc1cc(C)nc(NC(=O)/C=C/c2ccc(Cl)cc2)n1,–,-8.03
CC(=O)N1CCN(Cc2cc(=O)oc3cc(C)ccc23)CC1,–,5.29
COc1ccc(S(=O)(=O)N2CCN(C(=O)NC3CCCCC3)CC2)cc1,–,-16.4
COc1ccccc1CN1CCC(CNC(=O)c2cnn(-c3cccc(Cl)c3)c2C2CCN(C(=O)OC(C)(C)C)CC2)CC1,5.8 µM (active),–
COc1ccc(NC(=O)c2sc3nc(-c4cc5cccc(OC)c5oc4=O)[nH]c(=O)c3c2C)cc1,–,-20.7
CCN1CCN(C(=O)C2CCN(S(=O)(=O)c3cc(Cl)ccc3Cl)CC2)CC1,–,-22.5
Cn1c(SCC(=O)Nc2cccc(O)c2)nnc1-c1ccc(S(=O)(=O)N2CCOCC2)cc1,–,-22.6
CCCS(=O)(=O)N1CCCC(C(=O)NCCN2CCCCC2C)C1 (stereo not drawn),–,9.41
Cc1ccc(-c2cc(C(=O)N/N=C/C=C/c3ccco3)c3ccccc3n2)cc1C,8.2 µM (active),–
CC(C)c1ccc(NC(=O)COC(=O)c2ccc(CN3CCCC3=O)cc2)cc1,–,13.6
CCOC(=O)c1c(NC(=O)c2cc(-c3ccc(Cl)cc3)on2)sc2c1CCCC2,–,-4.88
CCCCCCCCn1c2c(c(=N)c3c1CCC3)CCCC2,1.03 µM (active),–
Nc1c(Cl)cc(-c2csc(N3CCCC3c3nc4cc(Cl)c(Cl)cc4n3CCOCCO)n2)cc1Cl (stereo not drawn),–,-7.82
CCc1nnc(NC(=O)CSc2nnc(Cc3ccccc3)n2-c2ccc(OC)cc2)s1,–,-0.0344
COc1ccc(NS(=O)(=O)c2ccc(Oc3c(C#N)cccc3C#N)cc2)cc1,5.8 µM (active),–
CCCCCCCC1(C)NC(=O)N(CC(=O)Nc2cc(C)on2)C1=O (stereo not drawn),–,-2.67
CC(CC(=O)Nc1ccc(F)cc1F)S(=O)(=O)c1ccc2c(c1)NC(=O)CO2 (stereo not drawn),–,-1.12
CCOc1ccc(S(=O)(=O)N2CCC(c3ccccc3)CC2)cc1C(=O)O,–,9.36
O=C(/C=C/c1ccc(Cl)cc1Cl)c1cccnc1,14.6 µM (active),–
Cc1nc2ccc(N)nc2nc1C,–,0.191
c1ccc(-c2ccnc3nc(-n4cccc4)nn23)cc1,–,-27.3
Cc1cccc(C(C)C)c1NC(=O)COC(=O)C1CC(=O)N(Cc2ccccc2)C1 (stereo not drawn),–,-25.4
S=C1SCN(CCN2CCOCC2)CN1Cc1ccccc1,3.16 µM (active),–
Cc1nc2ccc(S(=O)(=O)NC(C(=O)NCc3ccccc3Cl)C(C)C)cc2s1 (stereo not drawn),–,-0.153
COC(=O)CCCCC1=CCC2C(=O)C=C(O)C2C1 (stereo not drawn),–,4.57
O=C(O)c1ccccc1NC(=S)NC(NC(=O)c1ccccc1[N+](=O)[O-])C(Cl)(Cl)Cl (stereo not drawn),–,3.8
